Entries with a potency or affinity are not part of this list. Calls of active or inactive are those of the source.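 Rule for the calls: active = signal-lowering compounds whose fitted half-maximal concentration is at or below twice the top tested dose in every run; inconclusive = runs disagree, flat 30 to 70% inhibition, or poor curve fit; inactive = the rest.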
Target: Protein S100-A4 (Homo sapiens) (UniProt P26447)
Test: S100A4-myosin IIA binding inhibitor potency, dose response, biochemical, fluorescence polarization, cherry-picked hits (AID 687001)
Conditions: FP, S100A4/TAMRA-myosin IIA peptide binding; series mostly up to 11 µM

Sequence of Protein S100-A4 (Homo sapiens) (P26447 whole entry, looked up): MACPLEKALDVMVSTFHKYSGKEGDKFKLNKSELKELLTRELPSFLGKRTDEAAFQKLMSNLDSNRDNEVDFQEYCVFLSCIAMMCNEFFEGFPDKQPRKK

outcome, inactive:
COc1ccc(N2CCN(C(=O)[C@H](C)N3C(=O)C4CC=CCC4C3=O)CC2)cc1 (stereo partly drawn), COc1ccc(CN2C(=O)c3ccccc3C2c2nnnn2Cc2ccccc2)cc1OC (stereo not drawn), C[C@H]1CCCCO[C@H](CN(C)Cc2ccc(C(F)(F)F)cc2)[C@@H](C)CN([C@@H](C)CO)C(=O)c2cc(NC(=O)Nc3ccc4c(c3)OCO4)ccc2O1, Cc1cc(=O)oc2c(C)c(OCC(=O)N3CCN(C(=O)C4COc5ccccc5O4)CC3)ccc12 (stereo not drawn), COCC(=O)N1[C@@H](C#N)[C@H](c2ccc(-c3cccc(F)c3)cc2)[C@@H]1CO, CSC[C@H]1CN(Cc2cccnc2)C(=O)[C@@H]1CC(=O)Nc1ccc(Br)cc1, C=C[C@@H]1c2ccccc2N(S(=O)(=O)c2ccc(C)cc2)[C@H](c2ccccc2C(F)(F)F)C1(C#N)C#N, C[C@H]1CN([C@@H](C)CO)C(=O)c2cc(NC(=O)NC3CCCCC3)ccc2O[C@@H]1CN(C)C(=O)Nc1ccccc1, COCCN(C(=O)COC(=O)COc1ccc2ccccc2c1)c1c(N)n(Cc2ccccc2)c(=O)[nH]c1=O, CCCNC(=O)N1[C@H](CO)[C@@H]2c3ccccc3N(C(=O)c3ccc(F)cc3)C[C@@H]21, CCCNC(=O)Nc1ccc2c(c1)C(=O)N(C)C[C@@H](OC)[C@@H](C)CN[C@@H](C)CO2, CSc1cccc(NC(=O)C2CCN(S(=O)(=O)c3ccc4c(c3)NC(=O)CO4)CC2)c1, Cc1cc2cc(C#N)c(N3CCOCC3)nc2cc1Cl
